Experimental findings from PubChem BioAssay (NCI) are described below.

The nature of experiment [1]: NCI Yeast Anticancer Drug Screen. Data for the rad50 strain (AID 155).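 Further: 0% = growth of vehicle-only cultures of the same strain.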 The following applies: S. cerevisiae rad50 strain growth inhibition; at 50.0 µM; stronger effect = higher value. Put shortly: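 Cells are treated with compound, grown, and their growth is then scored against vehicle-only cultures of the same repair-deficient yeast strain.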
Experiment [2] in a line: NCI Yeast Anticancer Drug Screen. Data for the mec2-1 strain (AID 157). As to conditions: S. cerevisiae mec2-1 strain, at 50.0 µM, stronger effect = higher value. Put shortly:
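Using mec2-1 yeast: add compound, measure growth, express inhibition versus vehicle-treated cultures.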

The nature of experiment [3]: NCI Yeast Anticancer Drug Screen. Data for the sgs1 mgt1 strain (AID 161).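 Further: 0% = growth of cultures given vehicle only.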 The following applies: S. cerevisiae sgs1 mgt1 strain, at 50.0 µM, stronger effect = higher value. Put shortly:
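Growth of a repair-deficient yeast mutant was monitored after compound treatment and expressed as inhibition relative to vehicle-treated cultures.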

The nature of experiment [4]: NCI Yeast Anticancer Drug Screen. Data for the cln2 rad14 strain (AID 165).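 Further: 0% = growth equal to vehicle treated cultures.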 As to conditions: S. cerevisiae cln2 rad14 strain, at 50.0 µM, stronger effect = higher value. Put shortly: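 Yeast strain cln2 rad14, bearing defects in cell cycle control and DNA repair, serves as the test system; values reflect growth inhibition compared with vehicle.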
Experiment [5] is described as follows: NCI Yeast Anticancer Drug Screen. Data for the bub3 strain (AID 167). As to conditions: S. cerevisiae bub3 mutant strain, at 50.0 µM, stronger effect = higher value. Put shortly:
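Part of a panel of yeast mutants defective in DNA damage repair or cell cycle regulation. Each strain is grown with compound, and inhibition is calculated relative to solvent-treated cultures.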

Experiment [6] in a line: NCI Yeast Anticancer Drug Screen. Data for the mlh1 rad18 strain (AID 175). The following applies: S. cerevisiae mlh1 rad18 strain growth inhibition; at 50.0 µM; stronger effect = higher value. Put shortly:
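Steps: expose repair-defective yeast to compound; measure growth; express inhibition against vehicle-treated controls.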

Compounds without any hit were thinned out: in the full panel of roughly 79,000, 15% have a hit. Unmarked numbers belong to inactive results. Active and inactive are the calls of the source. No stated cut-off is given here; in the data, active means growth inhibition above about 70%; inactive means the rest.

On to `CN(C)c1ccc(-c2cccc[n+]2C)cc1`, for which the growth inhibition in experiment [1] is -12.8%; in experiment [2], 12.2%; in experiment [3], 3.05%; in experiment [4], 3.25%; in experiment [5] it was 0.1%; in experiment [6] it was 25.7%.

For `COc1cccc(-c2nc(SCC(N)=O)[nH]c(=O)c2C#N)c1`, the growth inhibition in experiment [1] was 6.25%; in experiment [2], 1.8%; in experiment [3] it was 13.5%; in experiment [4], 12%; in experiment [5], 17.5%; in experiment [6], 14.2%.

Turning to `Cn1c(Cl)cc2nc3ccccc3n2c1=O`, the growth inhibition in experiment [1] was 10.2%; in experiment [2], 19.7%; in experiment [3], -1%; in experiment [4] it was -11.3%; in experiment [5] it was 11.2%; in experiment [6] it was 5.4%.

As to `CC(N)c1ccc2ccccc2c1O` (stereo not given), the growth inhibition was -3.95% in experiment [1]; -7.05% in experiment [2]; 8.8% in experiment [3]; -11.2% in experiment [4]; -6% in experiment [5]; 8.05% in experiment [6].

Regarding `Cc1onc(-c2ccccc2Cl)c1C(=O)NCC(=O)O`, the growth inhibition in experiment [1] is -5.55%; in experiment [2], 2.6%; in experiment [3] it was -3.5%; in experiment [4] it was 3.5%; in experiment [5], 12.7%; in experiment [6], -0.15%.

With `CC(CC(=O)O)C(C)C(=O)O` (stereo not given), the growth inhibition in experiment [1] was -7.9%; in experiment [2], -4.45%; in experiment [3], -6.4%; in experiment [4] it was -7.7%; in experiment [5] it was 0.5%; in experiment [6], -13.4%.

Turning to `CS(=O)c1ccc(/C=C2/C=Cc3ccccc32)cc1` (stereo not given), the growth inhibition in experiment [1] was 32.8%; in experiment [2] it was 27.3%; in experiment [3], 30.5%; in experiment [4] it was 22.1%; in experiment [5], 48.7%; in experiment [6] it was 36%.

As for `COc1ccccc1OCC(O)CNc1ccc(Cl)cc1C(=O)c1ccccc1` (stereo not given), the growth inhibition is 3.25% in experiment [1]; 21.5% in experiment [2]; -8.8% in experiment [3]; -12% in experiment [4]; -2.7% in experiment [5]; -19.4% in experiment [6].

For the compound `CN(C=O)/C=C/c1cc(O)ccc1O`, the growth inhibition was -0.95% in experiment [1]; -0.8% in experiment [2]; -1.6% in experiment [3]; -4.1% in experiment [4]; 7.7% in experiment [5]; 5.4% in experiment [6].

Take `c1ccc(C[n+]2ccc3c(c2)CCCC3)cc1`: the growth inhibition is -1% in experiment [1]; -13.2% in experiment [2]; 27.8% in experiment [3]; 17.3% in experiment [4]; 19.1% in experiment [5]; 6.4% in experiment [6].

For the compound `CC1(CCC(=O)c2ccc3c(c2)OCO3)OCCO1`, the growth inhibition in experiment [1] is 31.8%; in experiment [2], 8.95%; in experiment [3], 23.4%; in experiment [4], 14%; in experiment [5], 24.6%; in experiment [6], 26.9%.

As for `O=C(NC/C=C/Br)Oc1cccc2ccccc12`, the growth inhibition was -0.05% in experiment [1]; 18.6% in experiment [2]; 0.9% in experiment [3]; 36.8% in experiment [4]; 2.85% in experiment [5]; 11.3% in experiment [6].

Regarding `N=C(N)c1nc2ccccc2s1`, the growth inhibition in experiment [1] is 6.2%; in experiment [2], -13.5%; in experiment [3], 17.4%; in experiment [4], 7.65%; in experiment [5], 24%; in experiment [6], 5.3%.

On to `CN(C)N=Nc1c(F)cccc1F`, for which the growth inhibition was -5.85% in experiment [1]; -13.8% in experiment [2]; -28.6% in experiment [3]; 20.4% in experiment [4]; 8.9% in experiment [5]; 0.65% in experiment [6].

With `Cc1ccc(N=Nc2c(C)nn(C(=S)S)c2C)cc1`, the growth inhibition is 71.9% (active) in experiment [1]; 39.4% in experiment [2]; 90% (active) in experiment [3]; 35.8% in experiment [4]; 83.3% (active) in experiment [5]; 96.2% (active) in experiment [6].

On to `O=C(c1ccccc1)C(c1ccccc1)C1(O)C(=O)Nc2ccc(Br)cc21` (stereo not given), for which the growth inhibition is 0.9% in experiment [1]; 7.35% in experiment [2]; -0.15% in experiment [3]; 16.1% in experiment [4]; 54.9% in experiment [5]; 7.1% in experiment [6].

With `Nc1nc(NCCCc2ccccc2)c(N)c(=O)[nH]1`, the growth inhibition in experiment [1] is 5.1%; in experiment [2], 16.9%; in experiment [3], 6.55%; in experiment [4], -3.1%; in experiment [5], 31.6%; in experiment [6] it was 7.6%.

For `O=C1C(CO)=C[C@@H](O)[C@H]2O[C@@H]12`, the growth inhibition is 8.25% in experiment [1]; 1.5% in experiment [2]; 12.6% in experiment [3]; 6.8% in experiment [4]; 15.9% in experiment [5]; 17.4% in experiment [6].

For the compound `CCN=NNc1ccc(C#N)cc1`, the growth inhibition in experiment [1] was 6.4%; in experiment [2], 2.15%; in experiment [3], -0.25%; in experiment [4], 6.1%; in experiment [5] it was 16.9%; in experiment [6] it was 0.55%.

Regarding `NC(N)=NC(=O)c1ccc(N)cc1`, the growth inhibition in experiment [1] is -13.6%; in experiment [2], -2.25%; in experiment [3], -0.1%; in experiment [4], -7.35%; in experiment [5], -3.4%; in experiment [6], 23.5%.
